Screening results deposited in PubChem BioAssay by National Center for Advancing Translational Sciences (NCATS).
Pf growth 48h: Primary qHTS for delayed death inhibitors of the malarial parasite plastid, 48 hour incubation. P. falciparum luciferase growth in erythrocytes, 48 h. actives 5.9% (n = 310,000). AID 504832, 2011. Potency, µM (highest dose often 28.7 µM), hits mostly inhibitors
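Luciferase-expressing parasites in RBCs, 2% Hct / 0.1% parasitemia final; RPMI 1640 + 0.5% Albumax; 37 C, 5% CO2, one generation; luminescence read-out, lower signal = inhibition.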
Pf growth 96h: Primary qHTS for delayed death inhibitors of the malarial parasite plastid, 96 hour incubation | P. falciparum luciferase reporter growth, 96 h | Potency, µM (top dose mostly 28.7 µM), most hits filed as inhibitors | actives 6.9% (n = 320,000)
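96 h incubation, 37 C, 5% CO2, of luciferase-reporter P. falciparum-infected RBCs (2% hematocrit, 0.05% parasitemia final) with test compounds; endpoint luminescence.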
Shiga inhibitor: A qHTS for Small Molecule Inhibitors of Shiga Toxin. AID 2315, 2010. inhibition, % at 38.7 µM. Vero cells, Shiga toxin protein synthesis inhibition reporter. actives 9.2% (n = 290,000); in the data active = inhibition mostly above about 28%, no sharp cut-off; inactive = mostly below about 43%
HCMV inh: qHTS Assay for inhibitors of the human cytomegalovirus (HCMV); HFF cells, HCMV-luciferase reporter, 72 h; active compounds read low; activity change, negative = inhibition, % at 57.5 µM; actives 4.5% (n = 410,000); in the data active = activity change below about -60%; inconclusive = no clear call, values can overlap the other calls; inactive = above about -39%
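Inhibition of viral replication was scored as loss of reporter luminescence in HFFs infected with HCMV-luciferase (MOI 1 PFU/cell) for 72 h; compounds tested at 2 doses, normalized to buffer and Salinomycin controls.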
Cycloheximide cs: Cycloheximide Counterscreen for Small Molecule Inhibitors of Shiga Toxin. cell reporter, cycloheximide protein synthesis inhibition counterscreen. max response, %. actives 12% (n = 300,000); in the data active = max response mostly above about 13%, no sharp cut-off; inactive = mostly below about 14%; note: read at 38.3 µM for the half of the compounds with a filed dose
HCV inh: qHTS Assay for Inhibitors of Hepatitis C Virus (HCV); actives 3.4% (n = 340,000); Huh7.5.1 HCVcc-Cre infection, luciferase reporter, 44 h; Potency, µM (titrated, usually from 41.8 µM), most hits filed as inhibitors; AID 651820, 2012
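Cells seeded at 1,000/well and cultured 4 h, then compounds added followed by HCVcc-Cre virus (~0.5 moi). After 44 h further culture, luciferase substrate was added, plates held 15 min at room temperature, and luminescence read for 15 sec.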
A number is an active result; . = inactive; ? = inconclusive; / = not tested or not shown; + = active, no number; [ ] = dose if it differs, or a comment. Most compounds without a hit are left out; they make up all but 21% or so of the library. Unless noted, calls come from the whole dose curve; as a rule, active = well fitted inhibition curve with a large enough effect; inconclusive = small, poorly fitted or top-dose-only effect, or another doubt; inactive = no such curve, though single readings can be large or run the other way.

SMILES	Pf growth 48h	Pf growth 96h	Shiga inhibitor	HCMV inh	Cycloheximide cs	HCV inh
Fc1ccc(N2CN(Cc3cccnc3)CNC2=S)cc1	.	.	.	.	.	.
O=C(O)c1ccccc1C(=O)NC1CCCCNC1=O (stereo not drawn)	?	.	.	.	.	.
COC(=O)CCn1cnc2onc(-c3cc(F)cc(F)c3)c2c1=O	/	/	/	.	/	/
N/C(=N\OC(=O)c1cccc(Cn2cc(C(F)(F)F)ccc2=O)c1)c1ccccc1	?	?	41	?	32	?
COc1ccc(C2/C=C\CN(CC(C)C)C(Cc3ccccc3)C(=O)N2Cc2ccc(F)cc2)cc1 (stereo not drawn)	/	/	126	/	99	/
Cc1cc(C)n(-c2nc(NCCCN(C)C)c3c4c(sc3n2)COC(C)(C)C4)n1	?	.	.	.	.	.
CCC1CCCN1Cn1cnc2c([nH]c3ccc(Cl)cc32)c1=O (stereo not drawn)	?	?	.	.	.	?
CC(C)C[C@H]1CN=C(N(C)C)N1CC1CCCCCC1	4.15µM	?	/	.	/	.
CCOC(=O)C1CCN(c2cc3c(cc2NC(=O)c2ccc(Cl)cc2)n(C)c(=O)n3C)CC1	/	/	/	.	/	/
Cc1cc(NC(=O)c2ccco2)ncc1NC(=O)CCc1ccccc1	.	/	.	.	28	.
COc1cc(-c2nc3ccccc3c(=O)n2N)cc(OC)c1OC	.	?	.	.	.	.
CCOCCc1nnc(NC(=O)c2cccc(F)c2)s1	.	/	40.9	.	20.1	.
CC(C)(C)C(=O)Nc1nnc(SCc2cccc(F)c2)s1	.	.	91	.	53	.
COc1cc2c(-c3ccc4cc[nH]c4c3)c(-c3ccsc3)oc(=O)c2cc1OC	?	2.33µM	/	?	/	?
O=C(CCN1C(=O)C2C3CCC(C3)C2C1=O)Nc1ccc([N+](=O)[O-])cc1 (stereo not drawn)	.	.	.	.	.	.
O=C(Cn1c(NCCCO)nc2ccccc21)c1ccc(Cl)cc1Cl	1.65µM	9.28µM	.	.	.	.
COC(=O)C1CCN(C(=O)c2ccc3nc(-c4cccc(OC)c4)oc3c2)CC1	.	.	95.4	.	76.3	.
CC(C)(C)c1ccc2c(c1)OC(C(=O)N/N=C\c1ccc(-c3cccc(C(=O)O)c3)o1)CO2 (stereo not drawn)	.	.	148	.	70	.
CCn1c(SCC(=O)Nc2nc(-c3ccc(C)cc3)cs2)nnc1-c1ccccc1	/	/	.	-72	.	7.9µM
CCCCNC(=O)c1ccc2c(OCC)n(CCCC)nc2c1	.	?	.	.	.	?
Cc1ccnc(NC(=O)C2CCCN(c3ncnc4c3nc3n4CCCCC3)C2)c1 (stereo not drawn)	.	10µM	.	.	.	.
O=C(Nc1ccc(Cl)c(Cl)c1)c1ccc(Cn2cc(Cl)cn2)cc1	?	.	+	.	32	?
Cc1ccc(CN2CCN(Cc3ccc(-n4cccn4)cc3C)CC2CCO)cc1 (stereo not drawn)	10µM	.	.	?	.	.
COc1ccc(S(=O)(=O)N=C2C=C(C)C(=O)C(C)=C2)cc1	?	?	.	.	.	.
Cc1ccc2[nH]c3c(=O)n(CC(=O)N4CC(C)CC(C)C4)ncc3c2c1 (stereo not drawn)	.	.	.	.	.	.
SMILES	Pf growth 48h	Pf growth 96h	Shiga inhibitor	HCMV inh	Cycloheximide cs	HCV inh
O=C(NCc1cccs1)c1ccc2sc([C@H]3C[C@H](O)[C@@H](CO)O3)nc2c1	/	/	/	.	/	/
Clc1ccccc1OCc1nc(-c2ccncc2)no1	.	?	85.7	.	49.2	?
CC(C)(CO)NCc1c(OCc2ccc(Cl)cc2)ccc2ccccc12	?	4.1µM	/	.	.	.
CCC(=O)Nc1ccc(NC(=O)c2ccc3c(c2)OCO3)cc1	/	/	.	.	.	.
CC1(C)NC(=O)N(CCCCOc2ccc3ccccc3c2Cl)C1=O	/	?	88	.	54	?
O=C(Nc1ccc(F)cc1)Nc1nnc(Cc2ccccc2)s1	?	4.7µM	/	.	.	.
COc1ccc(Cc2nnc(NC(=O)c3c(-c4ccccc4)noc3C)s2)cc1OC	?	10.4µM	.	.	.	.
COCc1nnc(NC(=O)c2ccc(OC)cc2OC)s1	.	.	104.1	.	46.8	.
S=C(Nc1ccccc1)N1CCN(c2ccccn2)CC1	.	.	.	.	.	.
O=C(Nc1ccccc1)Nc1ccc(Cl)c([N+](=O)[O-])c1	?	.	81	?	37	13µM
Cc1cn(C)c(CC(=O)N2CCN(c3ccc(F)cc3)CC2)c1C(=O)O	/	/	/	.	/	/
COc1cc2c3nnc(-c4ccccc4)c-3cn(Cc3ccccc3F)c2cc1OC	?	?	.	-97	.	?
CCOc1ccc(C(=O)/C=C/c2cn(CC(O)CN3CCc4ccccc43)c3ccccc23)cc1 (stereo not drawn)	/	/	/	.	/	/
Cc1cc(NC(=O)CSc2nc3c(c(=O)n2Cc2ccccc2)SC(C)C3)no1 (stereo not drawn)	1.9µM	1.5µM	.	.	.	.
CN1CCN(c2ncnc3scc(-c4ccccc4Cl)c23)CC1	?	5.86µM	.	-73.2	.	.
COc1cccc(CN(Cc2ccco2)C(c2ccc(F)cc2)c2nnnn2C(C)(C)C)c1 (stereo not drawn)	1.7µM	?	.	.	.	?
O=C(Cn1cnc2c(nc3n2CCCCC3)c1=O)Nc1ccc(F)cc1	/	/	/	.	/	/
O=C1CC(C(=O)N2CCCc3ccccc32)CN1c1ccc(Cl)cc1 (stereo not drawn)	.	?	.	?	38.6	.
Cc1ccc(C2(C(F)(F)F)NC(=O)N3N=C4CCCCCN4C3=C2C#N)cc1 (stereo not drawn)	.	.	.	.	.	.
Cc1nc2ccc(NS(=O)(=O)c3ccccc3Cl)cc2s1	.	.	/	.	/	?
COc1cc(NC(=O)C2=C(C)OCCS2)c(Cl)cc1C(=O)NCCN(C)C	.	?	.	.	.	?
COc1ccc(C2=Nc3cccc4cccc(c34)N2)cc1	.	?	.	.	.	?
N#Cc1ccc(OCC(=O)Nc2cc(S(=O)(=O)N3CCOCC3)ccc2N2CCCC2)cc1	/	/	/	.	/	.
Cc1ccc2nc(-c3ccccc3)cn2c1	.	?	.	-66	.	.
Cc1ccc(-n2nnc(-c3nc(-c4cccs4)no3)c2N)c(C)c1	/	/	/	.	/	/
SMILES	Pf growth 48h	Pf growth 96h	Shiga inhibitor	HCMV inh	Cycloheximide cs	HCV inh
Cn1cccc1CN1CCC[C@]2(N[C@H](c3ccccc3)[C@@H]3C(=O)N(Cc4ccccc4)C(=O)[C@@H]32)C1=O	/	/	/	.	/	/
CCN(CC)CCN(Cc1cc2ccc(C)cc2[nH]c1=O)C(=O)NC1CCCCC1	?	.	.	.	.	.
O=C(O)C1CC2CCC1CC2 (stereo not drawn)	/	/	/	.	/	.
Cc1nc2cc(NC(=O)c3ccc(N4C(=O)CCC4=O)cc3)ccc2s1	?	.	.	.	.	.
CCOC(=O)N1CCC(n2c(=S)[nH]c3cc(OCC)c(OCC)cc3c2=O)CC1	.	.	.	-77	.	.
COC(=O)c1cnc(SCc2ccc(C)cc2)n1C	.	.	.	.	32	.
